From ChEMBL document CHEMBL4513216, “Probing the Open Global Health Chemical Diversity Library for Multistage-Active Starting Points for Next-Generation Antimalarials” (ACS Infect Dis, 2020)
Screen size: about 68,000 compounds; about 2,700 (4%) showed an effect of 50% or more. Only a selection was taken, and strong results are over-represented in it overall.

Tested on: Plasmodium berghei
Assay: Screen against P. berghei liver stage (PbLuc), transformed with Luciferase, at 2uM
Format: functional, HepG2
Conditions: tested at 2 uM

Row | Compound | INHIBITION [%]
1 | CCn1ncc2c1C(COC)N(C(=O)c1cccs1)CC2 (stereo unspecified) | -23.14
2 | Cc1ccc(Oc2ncccc2C(=O)N(C)CC2OCCO2)c(C)c1 | 23.53
3 | COc1ccc2[nH]cc(CCNC(=O)C3CCCN(C(C)=O)C3)c2c1 (stereo unspecified) | 13.65
4 | O=C(NCCc1ccccn1)[C@@]12CCO[C@@H]1CCN(CC1CC1)C2 | 51.81
5 | Cc1ccc(CN2CCCN(Cc3cscn3)CC2)cc1 | -6.56
6 | O=C(NC1CC1)[C@H]1C[C@@H]2CCN(Cc3ccc4c(c3)OCO4)C[C@@H]2O1 | 14
7 | O=C(Nc1ccc2c(c1)OCO2)N1CCN(CCc2ccccc2)CC1 | 20.76
8 | CCCn1nccc1NC(=O)CN1CCC[C@H]1CO | 13.53
9 | COc1cc(F)c(S(=O)(=O)N2CCN(C)Cc3ccccc32)cc1OC | -50.8
10 | O=C(CC1=CSC2=NCCN12)N1CCCC(CCc2cccc(F)c2)C1 (stereo unspecified) | -33.45
11 | O=C1CC(NS(=O)(=O)c2ccc(Cl)cc2)CN1 (stereo unspecified) | 87.53
12 | Cc1ncsc1CN1C[C@@H]2COC[C@]2(C(=O)NCc2ccccn2)C1 | -0.27
13 | O=C1NCCCC12CCN(c1nc3c(c(C(F)(F)F)n1)CCCC3)C2 (stereo unspecified) | 1.42
14 | CCN(CC)C(=O)c1ccn(COc2ccc(F)cc2)n1 | 17.7
15 | O=C(CCOc1ccc(F)cc1)N1CCCC1Cn1cccn1 (stereo unspecified) | 70.27
16 | CN(C)C[C@@H]1CCC[C@@H]2CN(c3nccc(C(F)(F)F)n3)C[C@@H]21 | 16.87
17 | N#Cc1cccc(C(=O)NC2CCc3c(ccc(=O)n3CC3CC3)C2)c1 (stereo unspecified) | -7.45
18 | Cc1cccc(-c2nc(CN3CCCC3Cn3cc(C)cn3)no2)c1 (stereo unspecified) | 1.36
19 | Cc1nnc(C(C)N(C)Cc2c(C)nn(-c3ccccc3)c2C)o1 (stereo unspecified) | 52.08
20 | Cc1ccc(C(=O)NCCC2CCN(C)CC2)cc1N(C)S(C)(=O)=O | 36.05
21 | O=C(Nc1cc(F)ccc1OCC1CCCO1)c1ccoc1 (stereo unspecified) | -27.04
22 | CC(C)NC(=O)CNC(C)c1c(F)cccc1Cl (stereo unspecified) | 5.34

Row | Compound | INHIBITION [%]
23 | CC(=O)c1ccc(CNC(=O)c2cc(C#N)cn2C)nc1C | -2.44
24 | CC(C)c1noc(CS(=O)(=O)CC(=O)NCc2ccccc2)n1 | 66.33
25 | Cn1cc(CN2CCCCC2c2ccc(-c3cccc(Cl)c3)nc2)cn1 (stereo unspecified) | 15.59
26 | Cc1cc2nc(C(C)C)cc(N(C)CC3CCN(C(C)C)C3)n2n1 (stereo unspecified) | 5.93
27 | CS(=O)(=O)NCCC(=O)NC1(c2ccc(F)cc2)CCCC1 | 5.17
28 | Cc1cc(C(=O)N2CCc3c(ncn3CCc3ccccc3)C2)on1 | 50.59
29 | CCc1noc(CS(=O)(=O)Cc2nc(Cc3ccccc3)no2)n1 | 34
30 | Fc1ccc(CN2CCO[C@H]3[C@H](OCc4ccncc4)CC[C@@H]32)cc1 | 4.54
31 | CNc1cc(C2CN(Cc3coc(C)n3)CCO2)nc(C)n1 (stereo unspecified) | -13.51
32 | Cc1nn(CCO)c(C)c1CN1CCN(C2CCCCC2)C(=O)C1 | 57.21
33 | CCCNC(=O)NCc1cccnc1OC | 56.12
34 | O=C(COCC1CC1)Nc1ncccc1O | 25.23
35 | Cc1cc(-c2ccc(C(C)N3CCOCC3)cc2)cnc1N (stereo unspecified) | -38.09
36 | COc1ccc(OCCC(=O)N2CCCC2Cn2cccn2)cc1 (stereo unspecified) | -28.79
37 | O=C(O)CC(CC(=O)NCCc1cccs1)c1cccs1 (stereo unspecified) | 17.25
38 | O=C(CSc1ccccn1)N1CCN(CCO)[C@@H]2CS(=O)(=O)C[C@@H]21 | 67.28
39 | CC(C)(O)CSCCNC(=O)c1cc(F)ccc1F | 35.56
40 | Cc1cccc(C2CCCN2C(=O)CN(C)S(C)(=O)=O)c1C (stereo unspecified) | -73.81
41 | CCCc1noc(C2CC(=O)N(Cc3ccccc3)C2)n1 (stereo unspecified) | 39.58
42 | O=C(NCc1cc[nH]n1)N1CCN(c2ncccn2)CC1 | -23.42
43 | CC(C)S(=O)(=O)N1CCN(C(=O)c2cnn(C)c2Cl)CC1 | 12.98
44 | Cc1cc2c(cc1NC(N)=O)OCO2 | 23.3

Row | Compound | INHIBITION [%]
45 | O=C(C1CCC1)N1CCCn2nc(CNc3ncccn3)cc2C1 | 52.47
46 | O=C(Nc1ccc(F)cc1)N(CCC(F)(F)F)C[C@H](O)CO | 5
47 | Cc1nc(CN2CCC(C(=O)O)(n3ccc(C(C)C)n3)CC2)co1 | 53.55
48 | Cc1noc(C(C)C)c1C(=O)NCc1ccc2c(c1)OCCO2 | 56.02
49 | CCN(C)C(=O)c1ccc2c(c1)C(c1nc[nH]n1)CN2S(C)(=O)=O (stereo unspecified) | 53.55
50 | CSc1ccccc1-n1ccnc1-c1cn(C2CCNCC2)nn1 | 14.55
51 | Cc1ccc(C(C)NC(=O)Nc2ccccc2CN2CCOCC2)o1 (stereo unspecified) | -10.54
52 | COCCOc1ncccc1C(=O)N1CCCCC1c1nccs1 (stereo unspecified) | -10.05
53 | CSc1ncccc1C(=O)Nc1ccc(Cn2ccccc2=O)cc1 | 52.45
54 | Cc1nc(C)n(CC2CCCCN2c2ccnc(-c3ccccc3)n2)n1 (stereo unspecified) | -22.89
55 | COc1ccc(-c2c(C)nn3c(=N)c(C#N)n[nH]c23)cc1OC | 1.04
56 | Cc1c(Cl)cccc1S(=O)(=O)N1CCC2(CC1)OCCS2 | -21.09
57 | CCCN1CCC2(C1)c1ccccc1S(=O)(=O)N2Cc1ccccc1 (stereo unspecified) | 9.87
58 | Cc1noc(CNc2ccc(OC(F)F)cc2OC(F)F)n1 | 57.23
59 | NC(=O)NC1(C(=O)N2CCc3c(Cl)cccc3C2)CCCCC1 | 42.2
60 | CC(=O)N1CCN(c2nc3c(cnn3C(C)(C)C)c(=O)[nH]2)CC1 | -12.08
61 | CN(C)CCN1CC(C(=O)N2CCC(c3cc(=O)[nH]cn3)CC2)CC1=O (stereo unspecified) | 47.64
62 | O=C(O)c1ccc(S(=O)(=O)Nc2c(F)cccc2-n2cccn2)cc1 | -21.15
63 | Cc1nc(N(C)C)nc(N(C)Cc2cnccn2)c1C | 20.29
64 | CC(=O)N1CCN(C(=O)C[C@@H]2C[C@@H](C(C)C)[C@H](CC#N)C=C2C)CC1 | 46.32
65 | CN(C)C[C@@H]1CN(C(=O)c2cc(F)ccc2F)C[C@@H]1CO | -0.3
66 | COCCC(=O)N1CC[C@H]2O[C@@H](C)C[C@H]2C1 | 26.31

Row | Compound | INHIBITION [%]
67 | Cc1cnn(CC2CCCN2c2ncnc3ccsc23)c1 (stereo unspecified) | 53.33
68 | CCc1ccc(CN2CCC3(CCCN(C(=O)N(C)C)C3)C2)o1 (stereo unspecified) | 1.08
69 | O=C(NCc1ccncc1)C1CN(c2nc3ccccc3s2)CCN1 (stereo unspecified) | 11.67
70 | COc1cccc(CN2C[C@@H]3COC[C@]3(CNC(=O)C3CC3)C2)c1 | -9.07
71 | N#Cc1ccccc1N1CCCN(C(=O)CCc2ccsc2)CC1 | -107.32
72 | COc1cc(N2C[C@H]3CC[C@@H](C2)N(CC2CCC2)C3=O)ncn1 | 8.26
73 | FC(F)Oc1ccc(NCc2nc(C3CC3)no2)c(OC(F)F)c1 | -35.14
74 | COc1cc(F)c(-n2cnc(CCNC(C)=O)c2)cc1F | 60.13
75 | OCC(O)CSCc1nnc(-c2cccc(F)c2)o1 (stereo unspecified) | 10.23
76 | COc1ccc(C(=O)NCc2ccco2)nn1 | 65.1
77 | CCC1CCCCN1C(=O)c1ccnc(N(C)C)c1 (stereo unspecified) | 16.84
78 | COCCN1C[C@@H]2CCCO[C@@H]2[C@H](N(C)Cc2ccco2)C1 | 45.82
79 | CCN(CC)[C@@H]1CN(S(=O)(=O)c2cn(C)cn2)[C@@H]2CCCO[C@H]12 | 20.21
80 | CCc1ccc(-c2c(C)c(-c3cnn(C)c3)nc(N)c2C#N)o1 | 49.25
81 | Cc1cc(C)cc(OCC(=O)N2CCC2)c1 | 16.8
82 | CC(C)[C@H]1CN(CCCO)C[C@@H]1NC(=O)CCS(C)(=O)=O | 25.9
83 | CCC1CN(CC(=O)NCCOC)CCO1 (stereo unspecified) | 36.09
84 | O=C(Cc1ccsc1)NC1CCc2c(ccc(=O)n2CC2CC2)C1 (stereo unspecified) | 6.85
85 | CCN(Cc1ccc2c(c1)OCO2)C(=O)c1ccc(C)[nH]c1=O | 0.26
86 | COc1cc(N2C[C@@H](C)[C@](O)(C3CC3)C2)nc(N)n1 | 56.12
87 | Cc1ccccc1CN1CCC(CNc2ncnc3c2CCNCC3)C1 (stereo unspecified) | 32.26
88 | CN(C)C(=O)c1nc(CN2C(=O)OC[C@@H]2c2ccccc2)no1 | 18.19

Row | Compound | INHIBITION [%]
89 | Cc1ccc2c(n1)N(Cc1cccnc1)CCN(C1CCOCC1)C2 | -91.9
90 | CN(CC(=O)NCC(=O)Nc1ccc(F)cc1)Cc1cccs1 | 69.13
91 | CCN(CC1CCOC1)C(=O)c1cccnc1N1CCOCC1 (stereo unspecified) | 53.03
92 | NC(=O)c1nc(CN2CCOC(C(F)(F)F)C2)no1 (stereo unspecified) | 43.91
93 | O=S(=O)(NC1=NCN(CCc2cccs2)CN1)c1ccc(F)cc1 | 36.15
94 | CN(C)S(=O)(=O)N1CCO[C@H]2[C@H](Oc3cccnc3)CC[C@@H]21 | -16.75
95 | Cc1cnc(CN(C)Cc2cccc(OC(F)(F)F)c2)cn1 | 8.59
96 | Cc1nc(C)n(CC2CCCN2CC(=O)Nc2ccncc2)n1 (stereo unspecified) | -40.36
97 | O=C(CC(F)(F)F)NCC(O)c1ccc2ccccc2c1 (stereo unspecified) | 23.81
98 | O=C(c1cc(C2CC2)[nH]n1)N1CCN(Cc2ccccc2)CC1 | 5.52
99 | CCCc1cc(=O)[nH]c(-n2nc(C3CC3)cc2N)n1 | -67.99
100 | c1c(CN2CCCC2)nc2n1CCNC2 | -102.41
101 | Cc1n[nH]c2c1C(c1ccc(Cl)cc1)SCC(=O)N2 (stereo unspecified) | 47.85
102 | C/C(NC(=O)c1ccccn1)=C1\C(=O)C[C@@H]2[C@H]1C2(C)C | 52.74
103 | Cc1nc(CN(C)C)cc(N2CCCC(COc3ccc(F)cc3)C2)n1 (stereo unspecified) | 40.47
104 | OCCOCCNCC1(c2ccc(F)cc2)CCOC1 (stereo unspecified) | -18.52
105 | CN(C)C[C@@H]1OC[C@H]2CN(Cc3ccoc3)CC[C@H]21 | 0.13
106 | COc1ccc(C(=O)N2CCCC2c2cnn(C)c2)cn1 (stereo unspecified) | 80.46
